In assay [1] the target is human Peroxisome Proliferator-activated Receptor alpha (PPARa), PPARA (gene 5465) (UniProt Q07869). Nature of the assay: ATG_PPARa_TRANS: Attagene TRANS-FACTORIAL HepG2 Assay for human Peroxisome Proliferator-activated Receptor alpha (PPARa) (AID 2283001).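 As to AC50: potency for gain of reporter signal over DMSO so agonist or activator.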 The method, boiled down:
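Reporter transcripts quantified by RT-PCR plus capillary electrophoresis after 24 h treatment, fitted upward relative to DMSO. Cells: human HepG2 transiently carrying multiple GAL4-UAS reporter units driven by NR-Gal4 chimeras.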

In assay [2] the target is human Peroxisome Proliferator-activated Receptor delta (PPARd), PPARD (gene 5467) (UniProt Q03181). Nature of the assay: ATG_PPARd_TRANS: Attagene TRANS-FACTORIAL HepG2 Assay for human Peroxisome Proliferator-activated Receptor delta (PPARd) (AID 2283002). In outline: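 Read-out is induced reporter mRNA, quantified by RT-PCR with fluorescent labelling and capillary electrophoresis after 24 h dosing. Cells are HepG2 transiently carrying multiple GAL4-UAS reporter units driven by exogenous NR-GAL4 chimeras; DMSO serves as baseline.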
Chain of human Peroxisome Proliferator-activated Receptor delta (PPARd), PPARD (gene 5467) (Q03181 whole entry, looked up, the tested form may be a part): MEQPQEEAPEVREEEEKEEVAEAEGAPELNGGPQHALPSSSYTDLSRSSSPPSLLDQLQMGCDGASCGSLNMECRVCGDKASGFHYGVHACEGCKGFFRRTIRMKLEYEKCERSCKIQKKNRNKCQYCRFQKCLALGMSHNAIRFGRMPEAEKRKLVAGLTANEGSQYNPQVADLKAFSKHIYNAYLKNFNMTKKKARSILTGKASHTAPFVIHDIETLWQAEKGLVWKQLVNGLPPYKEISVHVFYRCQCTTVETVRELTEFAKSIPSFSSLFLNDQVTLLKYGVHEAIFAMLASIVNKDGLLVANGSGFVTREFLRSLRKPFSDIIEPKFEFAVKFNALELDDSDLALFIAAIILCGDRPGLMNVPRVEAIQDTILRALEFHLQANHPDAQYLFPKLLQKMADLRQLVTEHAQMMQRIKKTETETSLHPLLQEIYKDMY

Assay [3] has as its target Peroxisome proliferator-activated receptor gamma (Homo sapiens) (UniProt P37231). Nature of the assay: ATG_PPARg_TRANS: Attagene TRANS-FACTORIAL HepG2 Assay for human Peroxisome Proliferator-activated Receptor-gamma (PPARg) (AID 2283007). In outline: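 HepG2 cells are transiently transfected with GAL4-UAS reporter units driven by chimeric NR-Gal4 fusions and dosed for 24 h. Reporter mRNA is quantified by RT-PCR, 6-FAM labelling, HpaI digestion and capillary electrophoresis. Induction is scored against DMSO.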

The target in assay [4] is Nuclear receptor subfamily 1 group I member 2 (Homo sapiens) (UniProt O75469). Nature of the assay: ATG_PXR_TRANS: Attagene TRANS-FACTORIAL HepG2 Assay for human Pregnane X Receptor (PXR) (AID 2283008). The method, boiled down:
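HepG2 transfected (FuGene 6) with GAL4-UAS reporter units + PXR-Gal4 chimera; dosed 24 h. Total RNA → oligo(dT) RT → PCR → 6-FAM primer extension → HpaI cut → CE. Gain-of-signal vs DMSO.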

The target in assay [5] is Retinoic acid receptor RXR-alpha (Homo sapiens) (UniProt P19793). Kind of assay: ATG_RXRa_TRANS: Attagene TRANS-FACTORIAL HepG2 Assay for human Retinoid X Receptor alpha (RXRa) (AID 2283012). In outline: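 Measures exogenous chimeric NR-GAL4 activity in transfected HepG2 liver cells after 24 h of dosing. Induced reporter mRNA was detected by RT-PCR with capillary electrophoresis, and gain of signal was analysed against DMSO.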
Chain of Retinoic acid receptor RXR-alpha (Homo sapiens) (P19793 whole entry, looked up, the tested form may be a part): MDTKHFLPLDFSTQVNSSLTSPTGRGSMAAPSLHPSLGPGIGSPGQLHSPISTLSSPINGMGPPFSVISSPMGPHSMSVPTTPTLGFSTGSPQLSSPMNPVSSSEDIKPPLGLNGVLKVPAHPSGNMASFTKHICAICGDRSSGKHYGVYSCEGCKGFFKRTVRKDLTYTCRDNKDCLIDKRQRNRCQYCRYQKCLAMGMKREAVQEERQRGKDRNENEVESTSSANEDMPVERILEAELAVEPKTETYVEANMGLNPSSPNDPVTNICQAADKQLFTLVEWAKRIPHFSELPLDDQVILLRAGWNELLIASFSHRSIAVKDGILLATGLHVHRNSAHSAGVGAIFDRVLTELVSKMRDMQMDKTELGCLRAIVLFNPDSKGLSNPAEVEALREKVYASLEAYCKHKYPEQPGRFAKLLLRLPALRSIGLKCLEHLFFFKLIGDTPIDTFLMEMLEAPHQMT

The target in assay [6] is human Retinoid X Receptor beta (RXRb), RXRB (gene 6257) (UniProt P28702). Kind of assay: ATG_RXRb_TRANS: Attagene TRANS-FACTORIAL HepG2 Assay for human Retinoid X Receptor beta (RXRb) (AID 2283013). In outline: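 Chimeric receptor-Gal4 activity was assessed in transiently transfected human HepG2 cells after 24 h exposure. Transcripts from GAL4-UAS reporters were quantified by fluorescent RT-PCR and capillary electrophoresis, with DMSO as negative control and baseline.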
Chain of human Retinoid X Receptor beta (RXRb), RXRB (gene 6257) (P28702 whole entry, looked up, the tested form may be a part): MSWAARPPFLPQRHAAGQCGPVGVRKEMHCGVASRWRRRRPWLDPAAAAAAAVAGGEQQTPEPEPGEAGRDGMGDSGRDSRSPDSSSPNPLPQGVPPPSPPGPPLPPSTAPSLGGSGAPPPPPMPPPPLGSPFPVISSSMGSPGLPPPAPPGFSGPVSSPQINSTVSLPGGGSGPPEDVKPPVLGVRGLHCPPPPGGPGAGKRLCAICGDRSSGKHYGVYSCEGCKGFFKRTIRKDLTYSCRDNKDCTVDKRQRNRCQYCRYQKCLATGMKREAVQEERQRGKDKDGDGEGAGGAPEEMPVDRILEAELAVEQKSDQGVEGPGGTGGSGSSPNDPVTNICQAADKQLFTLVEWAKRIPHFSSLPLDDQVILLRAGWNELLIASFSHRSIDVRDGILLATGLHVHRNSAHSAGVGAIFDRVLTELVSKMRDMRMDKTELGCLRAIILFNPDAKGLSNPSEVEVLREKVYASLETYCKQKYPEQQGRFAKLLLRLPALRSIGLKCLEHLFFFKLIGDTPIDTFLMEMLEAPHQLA

For assay [7], the target named is human Thyroid Receptor alpha (THRa1), THRA (gene 7067) (UniProt P10827). Nature of the assay: ATG_THRa1_TRANS: Attagene TRANS-FACTORIAL HepG2 Assay for human Thyroid Receptor alpha (THRa1) (AID 2283014). In outline:
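HepG2 cells transiently transfected with multiplexed GAL4-UAS reporter units for exogenous chimeric THRa1-Gal4; reporter mRNA measured 24 h after dosing by RT-PCR, 6-FAM labelling, HpaI digestion and capillary electrophoresis. Gain-of-signal fitted versus DMSO baseline.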

In assay [8] the target is human Retinoic Acid Receptor gamma (RARg), RARG (gene 5916) (UniProt P13631). Kind of assay: ATG_RARg_TRANS: Attagene TRANS-FACTORIAL HepG2 Assay for human Retinoic Acid Receptor gamma (RARg) (AID 2283009). In outline:
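TRANS format measured activity of exogenous NR-GAL4 fusion (RARg) in transfected HepG2 liver cells after 24 h dosing. Induced reporter RNA was detected by RT-PCR/capillary electrophoresis fluorescence, analysed in the positive direction against DMSO.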

Assay [9] concerns the target human RAR-related Orphan Receptor beta (RORb), RORB (gene 6096) (UniProt Q92753). Kind of assay: ATG_RORb_TRANS: Attagene TRANS-FACTORIAL HepG2 Assay for human RAR-related Orphan Receptor beta (RORb) (AID 2283010). The method, boiled down:
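Transfect HepG2 with multiple GAL4-UAS reporter transcription units; dose chemicals for 24 h; isolate RNA, reverse-transcribe and PCR-amplify reporter sequences; label, digest and resolve fragments by capillary electrophoresis; fit increases relative to DMSO.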

For assay [10], the target named is Retinoic acid receptor alpha (Homo sapiens) (UniProt P10276). Kind of assay: ATG_RARa_TRANS: Attagene TRANS-FACTORIAL HepG2 Assay for human Retinoic Acid Receptor alpha (RARa) (AID 2283005). The method, boiled down:
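Reporter transcripts, measured by RT-PCR with fluorescent labeling and capillary electrophoresis after 24 h dosing, reflect activity of an exogenous human RARa–GAL4 fusion in transiently transfected HepG2. Fitted for increase relative to DMSO.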

Assay [11] has as its target human RAR-related Orphan Receptor gamma (RORg), RORC (gene 6097) (UniProt P51449). Kind of assay: ATG_RORg_TRANS: Attagene TRANS-FACTORIAL HepG2 Assay for human RAR-related Orphan Receptor gamma (RORg) (AID 2283011). In outline: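 Readout: reporter transcript induction (RT-PCR, fluorescent primer extension, capillary electrophoresis) after 24 h compound exposure of transiently transfected HepG2 cells carrying a RORg-Gal4 chimera and GAL4-UAS reporters; DMSO served as baseline, with increasing signal fitted.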

Assay [12] concerns the target human Retinoic Acid Receptor beta (RARb), RARB (gene 5915) (UniProt P10826). Kind of assay: ATG_RARb_TRANS: Attagene TRANS-FACTORIAL HepG2 Assay for human Retinoic Acid Receptor beta (AID 2283004). The method, boiled down: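 HepG2 cells transiently transfected with multiplexed GAL4-UAS reporter units expressing chimeric NR–Gal4 fusions; 24 h compound exposure. Reporter mRNA quantified by RT-PCR, 6-FAM labelling, HpaI digestion and capillary electrophoresis; gain-of-signal fitted against DMSO baseline.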

Records with an inconclusive call do not appear. Activity calls are given as the source filed them. The calls were made as follows: active = hit-call score of the fitted dose curve at least 0.9, where 1 is the maximum; inconclusive = response in the unintended direction; inactive = score below 0.9.

Here are results for 26 molecules from PubChem BioAssay (EPA / NIEHS).

Chain of human Thyroid Receptor alpha (THRa1), THRA (gene 7067) (P10827 whole entry, looked up, the tested form may be a part): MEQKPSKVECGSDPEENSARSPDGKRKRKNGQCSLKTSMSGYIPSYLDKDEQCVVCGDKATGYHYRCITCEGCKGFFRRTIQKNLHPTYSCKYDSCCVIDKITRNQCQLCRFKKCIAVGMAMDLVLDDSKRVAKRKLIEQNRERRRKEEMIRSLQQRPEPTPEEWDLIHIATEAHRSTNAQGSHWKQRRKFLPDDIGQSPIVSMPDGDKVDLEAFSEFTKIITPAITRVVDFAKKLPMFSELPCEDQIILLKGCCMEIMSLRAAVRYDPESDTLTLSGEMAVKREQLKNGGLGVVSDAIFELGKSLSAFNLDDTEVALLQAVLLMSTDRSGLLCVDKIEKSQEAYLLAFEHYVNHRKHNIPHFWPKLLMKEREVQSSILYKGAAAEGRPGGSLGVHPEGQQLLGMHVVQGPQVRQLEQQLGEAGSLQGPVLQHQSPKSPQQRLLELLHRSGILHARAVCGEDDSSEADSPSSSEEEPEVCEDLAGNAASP
Chain of human RAR-related Orphan Receptor beta (RORb), RORB (gene 6096) (Q92753 whole entry, looked up, the tested form may be a part): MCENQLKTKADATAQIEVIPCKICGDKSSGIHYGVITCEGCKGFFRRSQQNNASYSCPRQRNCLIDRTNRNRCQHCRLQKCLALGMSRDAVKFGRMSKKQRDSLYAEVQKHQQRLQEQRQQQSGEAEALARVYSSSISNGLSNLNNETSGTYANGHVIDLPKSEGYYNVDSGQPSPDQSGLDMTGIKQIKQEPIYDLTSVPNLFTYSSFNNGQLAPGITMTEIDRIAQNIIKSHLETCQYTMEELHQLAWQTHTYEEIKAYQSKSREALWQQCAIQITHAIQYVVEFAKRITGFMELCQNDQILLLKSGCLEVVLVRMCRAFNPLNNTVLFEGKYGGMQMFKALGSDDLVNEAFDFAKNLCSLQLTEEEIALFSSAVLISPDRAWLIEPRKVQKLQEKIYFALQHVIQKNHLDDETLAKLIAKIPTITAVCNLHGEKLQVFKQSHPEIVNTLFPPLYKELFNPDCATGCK
Chain of Nuclear receptor subfamily 1 group I member 2 (Homo sapiens) (O75469 whole entry, looked up, the tested form may be a part): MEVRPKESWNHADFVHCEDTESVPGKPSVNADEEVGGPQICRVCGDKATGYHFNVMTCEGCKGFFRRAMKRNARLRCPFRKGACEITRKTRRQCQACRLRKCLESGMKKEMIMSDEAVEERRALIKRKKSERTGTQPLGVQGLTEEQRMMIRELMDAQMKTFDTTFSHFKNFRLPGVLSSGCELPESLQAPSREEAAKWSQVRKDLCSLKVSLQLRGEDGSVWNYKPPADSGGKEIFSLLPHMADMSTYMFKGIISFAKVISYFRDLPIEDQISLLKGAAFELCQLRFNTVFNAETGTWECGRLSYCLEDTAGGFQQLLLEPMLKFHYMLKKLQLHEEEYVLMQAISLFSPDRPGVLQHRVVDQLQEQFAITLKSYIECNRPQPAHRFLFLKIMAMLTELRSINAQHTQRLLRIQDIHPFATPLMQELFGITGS
Chain of human RAR-related Orphan Receptor gamma (RORg), RORC (gene 6097) (P51449 whole entry, looked up, the tested form may be a part): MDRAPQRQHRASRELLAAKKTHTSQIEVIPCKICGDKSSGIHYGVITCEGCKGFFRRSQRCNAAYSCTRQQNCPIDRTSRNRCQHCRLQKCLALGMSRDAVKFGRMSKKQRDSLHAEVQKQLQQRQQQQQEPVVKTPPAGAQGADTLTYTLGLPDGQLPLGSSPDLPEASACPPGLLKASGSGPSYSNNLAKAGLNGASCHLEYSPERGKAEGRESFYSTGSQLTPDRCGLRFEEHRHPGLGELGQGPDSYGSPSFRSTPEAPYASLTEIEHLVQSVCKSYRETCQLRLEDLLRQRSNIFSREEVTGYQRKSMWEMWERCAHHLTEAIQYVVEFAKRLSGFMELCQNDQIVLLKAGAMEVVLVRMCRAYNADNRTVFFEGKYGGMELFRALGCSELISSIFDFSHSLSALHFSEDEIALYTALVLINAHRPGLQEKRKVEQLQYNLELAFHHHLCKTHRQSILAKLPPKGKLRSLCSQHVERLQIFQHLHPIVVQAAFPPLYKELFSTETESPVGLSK
Chain of Retinoic acid receptor alpha (Homo sapiens) (P10276 whole entry, looked up, the tested form may be a part): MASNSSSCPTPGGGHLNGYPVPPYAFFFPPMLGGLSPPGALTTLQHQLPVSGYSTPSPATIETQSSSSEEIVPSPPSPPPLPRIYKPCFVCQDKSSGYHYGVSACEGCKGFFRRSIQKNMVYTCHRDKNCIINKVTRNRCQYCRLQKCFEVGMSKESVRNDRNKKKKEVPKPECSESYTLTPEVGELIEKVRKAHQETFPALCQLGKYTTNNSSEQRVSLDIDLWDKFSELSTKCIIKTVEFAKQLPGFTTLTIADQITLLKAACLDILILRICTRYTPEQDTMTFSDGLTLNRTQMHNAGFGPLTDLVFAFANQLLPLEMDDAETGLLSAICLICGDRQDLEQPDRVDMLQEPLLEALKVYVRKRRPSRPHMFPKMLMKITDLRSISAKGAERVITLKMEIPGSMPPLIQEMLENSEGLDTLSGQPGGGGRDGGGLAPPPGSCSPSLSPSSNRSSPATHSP
Chain of human Peroxisome Proliferator-activated Receptor alpha (PPARa), PPARA (gene 5465) (Q07869 whole entry, looked up, the tested form may be a part): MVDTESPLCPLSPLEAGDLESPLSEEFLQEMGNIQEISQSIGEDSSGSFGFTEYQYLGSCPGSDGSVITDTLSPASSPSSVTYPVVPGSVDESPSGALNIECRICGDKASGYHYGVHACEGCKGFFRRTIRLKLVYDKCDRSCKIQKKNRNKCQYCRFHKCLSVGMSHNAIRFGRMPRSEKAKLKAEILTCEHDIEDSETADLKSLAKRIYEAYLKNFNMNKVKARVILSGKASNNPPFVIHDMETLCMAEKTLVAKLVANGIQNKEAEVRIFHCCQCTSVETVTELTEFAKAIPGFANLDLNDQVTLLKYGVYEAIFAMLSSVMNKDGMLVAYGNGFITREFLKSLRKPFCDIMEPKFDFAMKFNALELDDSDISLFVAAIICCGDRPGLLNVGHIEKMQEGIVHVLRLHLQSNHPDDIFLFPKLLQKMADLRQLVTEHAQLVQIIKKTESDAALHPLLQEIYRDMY
Chain of human Retinoic Acid Receptor gamma (RARg), RARG (gene 5916) (P13631 whole entry, looked up, the tested form may be a part): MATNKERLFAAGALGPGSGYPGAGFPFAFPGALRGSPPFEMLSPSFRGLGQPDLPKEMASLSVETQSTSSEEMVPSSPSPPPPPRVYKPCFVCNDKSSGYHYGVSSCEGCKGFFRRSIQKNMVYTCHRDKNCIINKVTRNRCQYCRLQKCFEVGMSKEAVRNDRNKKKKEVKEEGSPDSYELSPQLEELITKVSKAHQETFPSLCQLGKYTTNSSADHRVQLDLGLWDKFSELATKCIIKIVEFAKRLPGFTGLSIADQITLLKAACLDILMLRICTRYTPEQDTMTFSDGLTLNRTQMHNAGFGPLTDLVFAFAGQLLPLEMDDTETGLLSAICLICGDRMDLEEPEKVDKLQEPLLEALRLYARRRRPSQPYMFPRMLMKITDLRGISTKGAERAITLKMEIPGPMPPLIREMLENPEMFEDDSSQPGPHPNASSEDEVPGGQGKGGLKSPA

Consider `C=CCCCCCCCCO`, for which the molecule was classed as inactive in assay [1], in assay [2], in [3], in assay [4], in assay [5] and in [6]. In assay [7], the call was inactive.

`C=C(C)C(=O)OCC(O)COc1ccc(C(C)(C)c2ccc(OCC(O)COC(=O)C(=C)C)cc2)cc1` (centres undefined): the call in [1], in [2], in assay [8], in [9] and in assay [5] was inactive. In addition, the values for the AC50 in assay [3], in [4] and in assay [7] were 7.32 µM (active), 6.93 µM (active) and 23.8 µM (active), respectively.

Turning to `CC(CC=O)CC(C)(C)C` (centres undefined), the result in assay [1], in assay [2], in [3], in assay [5], in assay [6] and in assay [7] was inactive. In addition, in assay [4], the AC50 is 7.15 µM (active).

In the case of `COC(=O)C=Cc1ccccc1`, the outcome in assay [1], in assay [2], in [10], in [3], in assay [4] and in [8] was inactive. Moreover, the call in [11], in assay [6] and in [7] was inactive.

For the molecule `CCC(C)N` (centres undefined), the outcome in [1], in assay [2], in assay [12], in assay [3] and in assay [6] was inactive.

Take `CCOC(=O)OC(=O)OCC`: the molecule was classed as inactive in [1], in [2], in assay [4], in [8], in assay [5] and in [7].

With `CCC(C)C(=O)OCCc1ccccc1` (centres undefined), the call in [1], in assay [2], in assay [4], in assay [11], in assay [5] and in assay [6] was inactive. Moreover, the result in assay [7] was inactive.

In the case of `CCCCCCCCCC[N+](C)(CCCCCCCCCC)CCC[Si](OC)(OC)OC`, the result in assay [1], in [2], in assay [3], in assay [4], in [5] and in assay [6] was inactive. Also, the outcome in [7] was inactive.

With `Cc1ccccc1CCO`, the molecule was classed as inactive in assay [1], in assay [2], in assay [9], in assay [11], in [5] and in assay [6].

As to `Oc1ccc(-c2ccccc2)c(Cl)c1`, the AC50 is 41.1 µM (active) in [1] and 39.9 µM (active) in [3]. In addition, the molecule was called inactive in assay [2], in [4], in assay [8] and in assay [7].

With `O=C(O)/C=C/c1ccccc1`, the molecule was classed as inactive in [1], in assay [2], in assay [3], in assay [4], in assay [5] and in assay [7]. For the same molecule, the AC50 in assay [6] is 121 µM (active).

For the molecule `CC1(C)CCC[C@]2(C)[C@H]3CC(=O)O[C@]3(C)CC[C@@H]12`, the outcome in assay [1], in [2], in [10], in assay [3], in [8] and in assay [5] was inactive. The molecule was classed as inactive in [6]. Besides, the AC50 in assay [4] is 6.22 µM (active).

With `C=CCOC(=O)c1ccc(C(=O)OCC=C)c(C(=O)OCC=C)c1`, the values for the AC50 in assay [1] and in assay [3] were 8.92 µM (active) and 27.7 µM (active), respectively. Also, the outcome in assay [2], in assay [4], in assay [5], in [6] and in assay [7] was inactive.

Regarding `CCCSSCCC`, the outcome in assay [1], in [2], in assay [10], in assay [8], in assay [11] and in assay [5] was inactive.

Consider `O=S(=O)(O)c1ccc(Nc2nc(Nc3ccc(C=Cc4ccc(Nc5nc(Nc6ccc(S(=O)(=O)O)cc6)nc(N(CCO)CCO)n5)cc4S(=O)(=O)O)c(S(=O)(=O)O)c3)nc(N(CCO)CCO)n2)cc1`, for which the result in assay [1], in assay [2], in assay [10], in assay [3], in assay [5] and in assay [6] was inactive.

On to `CC(C)CC(=O)OCc1ccccc1`, for which the outcome in [1], in [2], in [3], in [4], in assay [11] and in assay [6] was inactive.

In the case of `C=CC(=O)O[C@H]1C[C@@H]2CC[C@@]1(C)C2(C)C`, the molecule was called inactive in assay [1], in assay [2], in assay [3], in assay [9], in assay [5] and in assay [6]. The molecule was called inactive in assay [7]. In assay [4], the AC50 is 26.6 µM (active).

As for `CCCc1ccc(O)c(OC)c1`, the molecule was classed as inactive in assay [1], in assay [4], in [8], in assay [11], in assay [5] and in assay [6]. For the same molecule, in assay [3], the AC50 was 57.2 µM (active).

In the case of `N#CC1(N)CCCCC1`, the molecule was called inactive in assay [1], in assay [3], in [8], in assay [5] and in assay [6].

Turning to `O=C(C=Cc1ccccc1)OCCc1ccccc1`, the molecule was called inactive in [1], in assay [4], in assay [11], in [5], in assay [6] and in [7]. Further, the concentration at half-maximal activity (AC50) in assay [3] was 3.05 µM (active).

`O=C(O[C@@H]1Cc2c(O)cc(O)cc2O[C@@H]1c1cc(O)c(O)c(O)c1)c1cc(O)c(O)c(O)c1`: the molecule was called inactive in assay [1], in assay [3], in assay [4], in assay [8], in assay [5] and in assay [6]. In assay [7], the molecule was called inactive.

`CC(=O)CCC1=C(C)CCCC1(C)C`: the call in assay [1], in [12], in assay [3], in assay [8], in assay [11] and in assay [5] was inactive. In addition, in [7], the molecule was classed as inactive. Besides, the AC50 is 6.98 µM (active) in assay [4] and 19.6 µM (active) in [6].

Consider `C=CC(C)(CCC=C(C)C)OC(=O)C=Cc1ccccc1` (centres undefined), for which the result in assay [1], in assay [6] and in assay [7] was inactive. Also, the concentration at half-maximal activity (AC50) in assay [3] was 4.97 µM (active); in assay [4] it was 2.75 µM (active).

Take `O=C(O)CCC(=O)O`: the molecule was classed as inactive in assay [1], in [9] and in [6].

Regarding `CCCC=C(C=O)CC`, the outcome in [1] and in [4] was inactive.

As for `C=C(C)OC(C)=O`, the call in assay [1], in assay [4] and in assay [8] was inactive.

In general, AC50 refers to the midpoint of the concentration-response curve, whichever way the signal moves.
